This note sets out measurements from PubChem BioAssay (NCATS).

Records with an inconclusive call do not appear. Calls of active or inactive are those of the source. Calls come from the whole dose curve; as a rule, active = well fitted curve in the direction sought with a large enough effect; inconclusive = small, poorly fitted or top-dose-only effect, or another doubt; inactive = no such curve, though single readings can be large; an effect the other way counts as inactive or inconclusive. Peptide text beside a SMILES is read from it.

Assay [1] addresses Cytochrome P450 3A4 (Homo sapiens) (UniProt P08684). The assay can be described thus: qHTS Assay for Inhibitors and Substrates of Cytochrome P450 3A4 (AID 884). Note: nearly all actives have a fitted effect of over 50% in size. The method, boiled down: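 Luminescent readout of luciferin produced by CYP3A4 (20 nM) dealkylation of Luciferin-PPXE, 25 uM (its KM). NADPH-driven reaction ran 60 min at RT after 10 min compound preincubation; data scaled to 57 uM ketoconazole as 100% inhibition.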

The nature of assay [2]: Confirmation and Secondary Assay for Modulators of Hemoglobin Beta Chain Splicing at IVS2 654 locus (AID 910).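 Note: HeLa cells stably carrying EGFP split by mutant beta-globin IVS2-654 intron; per-well total GFP intensity by laser scanning cytometry after 2-day treatment.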 The method, boiled down:
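Readout: per-well total peak green fluorescence (488 nm ex, 500–520 nm em) from objects 5–250 µm, reflecting correct splicing of an EGFP-654 reporter. Compounds were applied for 2 days at 37 °C to overnight-plated HeLa EGFP-654 cells; controls were DMSO and 500 nM IVS2-654 PNA.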

Assay [3] in a line: Confirmation and Secondary Assay for Modulators of Hemoglobin Beta Chain Splicing at IVS2 705 locus (AID 930).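 Note: HeLa cells stably expressing the EGFP-705 splicing reporter; GFP fluorescence per well restored by corrected splicing of the IVS2-705 intron in EGFP.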 The method, boiled down:
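Per-well GFP, captured at 1 x 8 µm resolution with 488 nm excitation, served as the read-out for HeLa EGFP-705 cells incubated 2 days with test compound versus DMSO.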

The subject of a further assay is 7G8. The assay can be described thus: qHTS profiling for inhibitors of Plasmodium falciparum proliferation (AID 504749). Note: nearly all actives have a fitted effect of over 60% in size. Note: potency is the fitted concentration of half-maximal effect. To be noted: P. falciparum in erythrocytes, SYBR Green DNA, 72 h; series mostly up to 12.8 µM. In a few lines:
(§1)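 In a 72 h erythrocytic culture (37 C, humidified, 5% CO2) at 2.5% hematocrit and 0.3% starting parasitemia, compounds were tested; SYBR Green I in detergent lysis buffer stained parasite DNA overnight.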

In another assay the test system is CP203. The description is as above. To be noted: P. falciparum in erythrocytes, SYBR Green DNA, 72 h; series mostly up to 12.8 µM. In a few lines:
as §1

A further assay relates to CP215. The description is as above. As to conditions: P. falciparum in erythrocytes, SYBR Green DNA, 72 h; series mostly up to 12.8 µM. The method, boiled down:
as §1

The subject of another assay is CP335. Described as above. As to conditions: P. falciparum in erythrocytes, SYBR Green DNA, 72 h; series mostly up to 12.8 µM. In a few lines:
as §1

A further assay relates to DIV17. The description is as above. To be noted: P. falciparum in erythrocytes, SYBR Green DNA, 72 h; series mostly up to 12.8 µM. In a few lines: as §1
For a further assay, the system named is GB4. The assay is described as above. As to conditions: P. falciparum in erythrocytes, SYBR Green DNA, 72 h; series mostly up to 12.8 µM. The method, boiled down: as §1
The next assay has as its system ICS. The description is as above. To be noted: P. falciparum in erythrocytes, SYBR Green DNA, 72 h; series mostly up to 12.8 µM. In a few lines: as §1
For a further assay, the system named is W2. The assay is described as above. To be noted: P. falciparum in erythrocytes, SYBR Green DNA, 72 h; series mostly up to 12.8 µM. The method, boiled down: as §1
The nature of assay [4]: S16 Schwann cell viability assay (CellTiter-Glo assay) (AID 624031).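 Note: native untransfected S16 rat Schwann cells; cellular ATP luminescence as a viability measure; nearly all actives have a fitted effect of over 70% in size.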 In a few lines:
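Rat S16 Schwann cells without reporter constructs received compound or DMSO for 24 h at 37 °C under 5% CO2. Cellular ATP was then quantified by CellTiter-Glo luminescence, with vehicle wells defined as 0% activity and cell-free wells as reference.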

The test system of a further assay is CP260. The assay can be described thus: qHTS profiling for inhibitors of Plasmodium falciparum proliferation (AID 504749). Note: nearly all actives have a fitted effect of over 60% in size. Note: potency is the fitted concentration of half-maximal effect. As to conditions: P. falciparum in erythrocytes, SYBR Green DNA, 72 h; series mostly up to 12.8 µM. The method, boiled down: as §1
The next assay deals with DFO2036. The assay is described as above. As to conditions: P. falciparum in erythrocytes, SYBR Green DNA, 72 h; series mostly up to 12.8 µM. In a few lines:
as §1

Assay [5] can be described thus: S16 Schwann cell PMP22 intronic element firefly luciferase assay (AID 624032). Note: nearly all actives have a fitted effect of over 30% in size. The method, boiled down: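 Luciferase reporter of PMP22 intronic-element expression in stably transfected S16 rat Schwann cells, read by ONE-Glo luminescence after 24 h compound exposure at 37 C. Activity scaled between DMSO (0%) and positive-control PTC124; concentration-effect curves quality-classified.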

Assay [6] has as its target Cytochrome P450 3A4 (Homo sapiens) (UniProt P08684). The assay can be described thus: qHTS Assay for Activators of Cytochrome P450 3A4 (AID 885). Note: nearly all actives have a fitted effect of over 65% in size. The method, boiled down:
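Luminescent readout of luciferin formed from 25 uM Luciferin-PPXE (KM level) by 20 nM CYP3A4 in 200 mM KPO4, with 60 min NADPH-driven reaction at room temperature after 10 min compound exposure. Ketoconazole (57 uM) defined 100% inhibition.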

Cytochrome P450 3A4 (Homo sapiens), sequence (P08684 whole entry, looked up): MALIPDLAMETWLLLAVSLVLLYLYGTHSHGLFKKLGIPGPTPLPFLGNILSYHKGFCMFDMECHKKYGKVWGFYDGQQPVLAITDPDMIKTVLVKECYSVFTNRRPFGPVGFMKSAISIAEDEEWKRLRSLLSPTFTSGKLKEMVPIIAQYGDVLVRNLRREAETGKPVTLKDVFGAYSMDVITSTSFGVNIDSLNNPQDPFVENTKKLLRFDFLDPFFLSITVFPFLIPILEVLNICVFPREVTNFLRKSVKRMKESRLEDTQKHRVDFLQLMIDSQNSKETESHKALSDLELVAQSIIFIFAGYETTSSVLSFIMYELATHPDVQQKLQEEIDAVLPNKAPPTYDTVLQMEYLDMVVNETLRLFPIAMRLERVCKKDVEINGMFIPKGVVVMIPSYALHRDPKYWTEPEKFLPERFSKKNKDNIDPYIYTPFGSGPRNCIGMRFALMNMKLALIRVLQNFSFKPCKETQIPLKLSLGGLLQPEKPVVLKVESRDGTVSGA

For the molecule `CN(C)CCCOC1C(C(O)CO)OC2OC(C)(C)O[C@@H]21` (stereo not given in full), the Potency result (in [1]; in assay [2]; in assay [3]; in the assay with 7G8; with CP203; in the assay with CP215) was “inactive” each time. In addition, the Potency entry with CP335, in the assay on DIV17, in the assay on GB4, in the assay with ICS and in the assay on W2 was “inactive” throughout.

Regarding `OCC1O[C@H](OC2C(CO)O[C@@](O)(CO)C2O)C(O)C(O)C1O` (stereo not given in full), the Potency entry (in assay [1]; in [2]; in [3]; in the assay with 7G8; in the assay with CP203; with CP215) was “inactive” throughout. The Potency entry in the assay on CP260, with CP335, in the assay on DFO2036, with DIV17, in the assay on GB4 and in the assay with ICS was “inactive” throughout. Moreover, the Potency entry with W2 was “inactive”. Besides, the call in [4] was inactive.

In the case of `CCCCCCCCCc1ccc(OCCOCCOCCOCCOCCOCCOCCOCCOCCO)cc1`, the Potency entry (in assay [2]; in [3]; with CP260; with DFO2036) was “inactive” in each case. In addition, the Potency was 12.6 µM (active) in the assay on 7G8 and 15.1 µM (active) with W2.

As to `NC(CCC(=O)N[C@@H](CS)C(=O)NCC(=O)O)C(=O)O` (stereo not given in full), the Potency result in assay [1], in assay [2], in assay [3] and in [5] was “inactive” throughout. Further, the Potency in the assay with 7G8 is 0.708 µM (active); in the assay on CP260, 7.94 µM (active); in the assay with CP335, 6.01 µM (active); in the assay with DFO2036, 6.31 µM (active); with DIV17, 2.69 µM (active); in the assay on GB4, 6.75 µM (active). Also, the values for the Potency in the assay with ICS and in the assay on W2 were 1.26 µM (active) and 3.01 µM (active), respectively.

As to `CCC(C)C(=O)OC1CCC=C2C=CC(C)C(CCC3CC(O)CC(=O)O3)[C@@H]21` (stereo not given in full), the Potency result (in assay [6]; in assay [2]; in assay [3]; in [5]; in the assay on 7G8; in the assay on CP203) was “inactive” throughout. Also, the Potency result in the assay with CP215, in the assay on CP260, with CP335, in the assay on DIV17, in the assay on GB4 and in the assay with ICS was “inactive” in each case. The Potency result in the assay with W2 was “inactive”. Further, the call in assay [4] was inactive.

Take `COc1ccc2cc(C(C)CO)ccc2c1` (stereo not given): the Potency entry (in assay [1]; in [2]; in [3]; with 7G8; in the assay with CP203; with CP215) was “inactive” throughout. The Potency entry in the assay with CP260, in the assay on CP335, in the assay with DIV17, in the assay on GB4, in the assay with ICS and with W2 was “inactive” throughout. Also, the molecule was classed as inactive in [4].

For `CNC1CC(N)[C@H](O)[C@@H](O[C@@H]2OC(CO)C3OC4(OC(C(N)CO)C(O)C(O)C4O)O[C@@H]3[C@H]2O)C1O` (stereo not given in full), the Potency result (in assay [1]; in assay [2]; in [3]; in the assay with 7G8; with CP203; with CP215) was “inactive” in each case. For the same molecule, the Potency entry in the assay with CP260, in the assay on CP335, with DIV17, with GB4 and in the assay with ICS was “inactive” each time. In [4], the molecule was classed as inactive.

As for `CC(C)Oc1ccc2c(=O)cc(-c3ccccc3)oc2c1`, the Potency entry (in [1]; in assay [2]; in assay [3]; in assay [5]; in the assay on 7G8; in the assay with CP203) was “inactive” each time. Besides, the Potency result in the assay on CP215, with CP260, in the assay on CP335, in the assay with DFO2036, in the assay on DIV17 and with ICS was “inactive” each time. For the same molecule, the result in assay [4] was inactive. For the same molecule, the Potency in the assay with W2 was 0.0478 µM (active).

On to `N[C@@H]1C(O)OC(CO)C(O)C1O` (stereo not given in full), for which the Potency entry (in assay [1]; in assay [2]; in assay [3]; in the assay with 7G8; in the assay with CP260; with CP335) was “inactive” throughout. In addition, the Potency result with DFO2036, in the assay on DIV17, in the assay on ICS and in the assay with W2 was “inactive” each time. Besides, the result in assay [4] was inactive.

Turning to `CCCC(=O)O[C@]1(C(=O)CO)CCC2[C@@H]3CCC4=CC(=O)CC[C@]4(C)C3C(O)C[C@]21C` (stereo not given in full), the Potency entry (in [1]; in [2]; in [3]; in assay [5]; in the assay on 7G8; in the assay with CP203) was “inactive” throughout. The Potency result with CP215, with CP260, in the assay on CP335, with DFO2036, in the assay on DIV17 and in the assay with GB4 was “inactive” each time. Moreover, the Potency result in the assay with ICS and in the assay on W2 was “inactive” in each case. In addition, the molecule was classed as inactive in assay [4].

For the molecule `CN(C)CCc1c[nH]c2ccc(CC3COC(=O)N3)cc12` (stereo not given), the Potency result (in [1]; in assay [2]; in assay [3]; in assay [5]; with CP203; in the assay with CP215) was “inactive” each time. The Potency result in the assay on CP260, with CP335, in the assay on DFO2036, in the assay on DIV17, with GB4 and in the assay on ICS was “inactive” throughout. The Potency entry with W2 is “inactive”. Further, in assay [4], the molecule was called inactive.

For the molecule `COC(=O)C(Cc1ccccc1)NC(=O)C(N)CC(=O)O` (stereo not drawn) (H-Asp-Phe-OMe; configuration not given here), the Potency entry (in [1]; in assay [2]; in assay [3]; in the assay on 7G8; with CP203; in the assay with CP215) was “inactive” in each case. Besides, the Potency result in the assay on CP260, with CP335, with DFO2036, in the assay on DIV17, in the assay with GB4 and in the assay on ICS was “inactive” each time. Besides, the Potency entry in the assay with W2 is “inactive”. Moreover, the molecule was classed as inactive in assay [4].
